In article PMC5540273 (PLoS ONE, 2017) one finds Kd data, which are given here for eleven compounds.
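Further: kd values determined as follow-up on hits from a single-replicate KINOMEscan panel screen.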

In the first assay the test system is PIK3C2B.
Turning to `CNCc1ccc2nc(NC(=O)c3ccc(C(C)(C)C)cc3)cn2c1`, the Kd – broadly, the free concentration of one partner at which half of the binding sites on the other are occupied at equilibrium, for simple one-to-one binding – is greater than 10000 nM.
`Fc1ccc(-c2nc3n(c2-c2ccncc2)CCS3)cc1` [GI98581] displayed a Kd greater than 10000 nM.
As for `COc1cccc(NC(=O)Nc2ccc(C)c(-c3ccc(C(=O)Nc4ccncc4)cc3)c2)c1` [GSK1398474], the Kd is greater than 10000 nM.
`COc1ccc(Nc2nccc(NCCNC(=O)Nc3cc(C)ccc3C)n2)cc1` [GSK1379899] registered a Kd greater than 10000 nM.

A further assay deals with PIK3CA.
Consider `CNCc1ccc2nc(NC(=O)c3ccc(C(C)(C)C)cc3)cn2c1`, for which the Kd is greater than 10000 nM.
On the same count and under the same terms, the same measure for `Fc1ccc(-c2nc3n(c2-c2ccncc2)CCS3)cc1` [GI98581]: greater than 10000 nM; for `COc1cccc(NC(=O)Nc2ccc(C)c(-c3ccc(C(=O)Nc4ccncc4)cc3)c2)c1` [GSK1398474]: greater than 10000 nM; for `COc1ccc(Nc2nccc(NCCNC(=O)Nc3cc(C)ccc3C)n2)cc1` [GSK1379899]: greater than 10000 nM.

The next assay has as its system PIK3CB.
`Cc1ccccc1Cn1ccn2c(=O)cc(N3CCOCC3)nc12` [GSK2269905]: the Kd came to 27 nM.
Compound `O=c1cc(N2CCOCC2)nc2n(Cc3ccccc3F)ccn12` [GSK2297428] gave a Kd of 180 nM.
`O=C1NC(=O)C(c2ccc(Cl)cc2)=C1Nc1cccc(Cl)c1` [SB-317651] registered a Kd of 160 nM.
The same measure, in the same setting: next, `Cc1c(Cn2c3ccccc3n3c(=O)cc(N4CCOCC4)nc23)cccc1C(F)(F)F` [GSK2306394]: 680 nM; `O=c1cc(N2CCOCC2)nc2n(Cc3cccc(Cl)c3Cl)c3ccccc3n12` [GSK2299009]: 860 nM; `Cc1c(Cn2c(C)c(C)n3c(=O)cc(N4CCOCC4)nc23)cccc1C(F)(F)F` [GSK2328680]: 16 nM.
For `CCn1c(-c2c(N)noc2C)nc2cnccc21` [SB-737856], the Kd was greater than 10000 nM.
